{
  "source": "PubChem BioAssay (EPA / NIEHS)",
  "note": "Some structures have more than one record in an assay (separate samples or runs), and their calls can disagree. Activity calls are given as the source filed them. How the source made its calls: active means hit-call score of the fitted dose curve at least 0.9, where 1 is the maximum; inactive means score below 0.9.",
  "data": [
    {"experiment": "ATG_AP_2_CIS: Attagene CIS-FACTORIAL HepG2 Assay for human Activator Protein 2 (AP-2) (AID 2282932)", "details": "HepG2 AP-2 cis-reporter, Attagene transcription factor profiling; actives raise or lower the signal", "experimental": "ATG_CIS is a cell-based, multiplexed-readout assay that uses HepG2, a human liver cell line, with measurements taken at 24 hours after chemical dosing in a 24-well plate.ATG_AP_2_CIS is one of 52 assay component(s) measured or calculated from the ATG_CIS assay. It is designed to make measurements of mRNA induction, a form of inducible reporter, as detected with fluorescence intensity signals by Reverse transcription polymerase chain reaction (RT-PCR) and Capillary electrophoresis technology.Data from the assay component ATG_AP_2_CIS was analyzed into 1 assay endpoint. This assay endpoint, ATG_AP_2_CIS, was analyzed with bidirectional fitting relative to DMSO as the negative control and baseline of activity. Using a type of inducible reporter, measures of mRNA for gain or loss-of-signal activity can be used to understand the reporter gene at the transcription factor-level as they relate to the gene TFAP2A and TFAP2B and TFAP2D. Furthermore, this assay endpoint can be referred to as a primary readout, because this assay has produced multiple assay endpoints where this one serves a reporter gene function. To generalize the intended target to other relatable targets, this assay endpoint is annotated to the dna binding intended target family, where the subfamily is basic helix-turn-helix leucine zipper.\nHuman liver HepG2 cells are transiently transfected with multiple reporter transcription units (MRTUs) in 6-well plates using FuGene 6 reagent (Roche; 3 ml FuGene/1 mg DNA). The MRTU constructs are regulated by a cis-regulating element (promoter). […] A major difference between the CIS and TRANS system is that in CIS activities of endogenous TFs are measured, whereas the TRANS assay evaluates changes in activities of exogenous, chimeric NR-Gal4 proteins. […] At the end of 24 hour incubation, total RNA was isolated using TriZol reagent (Invitrogen). The isolated RNA is then reverse-transcribed using oligo(dT) primer and Mo-MLV reverse transcriptase (Invitrogen) with DNAse I (Ambion) treatment for 30 min. The one-tenth of the produced cDNA was amplified by PCR using Taq DNA polymerase (Invitrogen) and two reporter sequence-specific primers. The PCR products were fluorescently labeled by primer extension with 6-arboxyfluorescein (6-FAM) 5'-labeled reporter sequence-specific primer (2 min at 95 C, 20 s at 68 C and 10 min at 72 C) and these products were digested with 5U of HpaI (New England Biolabs) for 2h at 37 C. The fragments were purified using Qiaquick PCR columns (Qiagen), analyzed on an ABI 3130xL genetic analyzer (Applied Biosystems) with peak positions identified by using a set of X-rhodamine (ROX)-labeled MapMarker1000 molecular weight standards (BioVentures). The raw capillary electrophoresis data was processed using Attagraph software (Attagene).", "values": [
      {"smiles": "O=C1OC2(c3ccccc31)c1cc(Br)c(O)c(Br)c1Oc1c2cc(Br)c(O)c1Br", "outcome": "inactive"},
      {"smiles": "CC(C)(C)c1cccc(C(C)(C)C)c1O", "outcome": "inactive"},
      {"smiles": "Nc1cccc2c(N)cccc12", "outcome": "inactive"},
      {"smiles": "CC(O)C(=O)O", "note": "(stereo not given)", "outcome": "inactive"},
      {"smiles": "O=C(/C=C/c1ccc(O)cc1)CC(=O)/C=C/c1ccc(O)cc1", "AC50": "100 µM (active)"},
      {"smiles": "Cc1ccc(S(=O)(=O)O)c(C)c1", "outcome": "inactive"},
      {"smiles": "CCN(CC)CCNc1ccc(CNC=O)c2sc3ccc(OC)cc3c(=O)c12", "AC50": "0.496 µM (active)"},
      {"smiles": "C[C@@H]1C[C@H]2[C@@H]3CCC4=CC(=O)C=C[C@]4(C)[C@@]3(F)[C@@H](O)C[C@]2(C)[C@@]1(O)C(=O)COP(=O)(O)O", "outcome": "inactive"},
      {"smiles": "O=C(O)Cc1cc(I)c(Oc2cc(I)c(O)c(I)c2)c(I)c1", "outcome": "inactive", "AC50": "121 µM (active)"},
      {"smiles": "CCCCC(CC)COC(=O)CCCCC(=O)OCC(CC)CCCC", "note": "(stereo not given)", "outcome": "inactive"},
      {"smiles": "Cc1oc(-c2ccccc2)nc1CCOc1ccc(C[C@H](Nc2ccccc2C(=O)c2ccccc2)C(=O)O)cc1", "outcome": "inactive"},
      {"smiles": "CCCCCCCCCCCCN1CCCC1=O", "outcome": "inactive"},
      {"smiles": "CC(C)(C)c1ccc(O)c(C(C)(C)C)c1", "outcome": "inactive"},
      {"smiles": "O=C(O)c1ccccc1C(c1ccc(O)cc1)c1ccc(O)cc1", "outcome": "inactive"},
      {"smiles": "Oc1cccc(O)c1", "outcome": "inactive"},
      {"smiles": "CC(C)CCCCCCOC(=O)CCCCC(=O)OCCCCCCC(C)C", "outcome": "inactive"},
      {"smiles": "COc1ccc([N+](=O)[O-])cc1N", "outcome": "inactive"},
      {"smiles": "CCOC(=O)CC(O)(CC(=O)OCC)C(=O)OCC", "outcome": "inactive"},
      {"smiles": "CCCCOCCO", "outcome": "inactive"},
      {"smiles": "CCCCC[C@H](O)CC(=O)CCc1ccc(O)c(OC)c1", "AC50": "79.2 µM (active)"},
      {"smiles": "CC#C[C@]1(O)CC[C@H]2[C@@H]3CCC4=CC(=O)CCC4=C3[C@@H](c3ccc(N(C)C)cc3)C[C@@]21C", "AC50": "25.7 µM (active)", "outcome": "inactive"},
      {"smiles": "CC(=O)NC1(c2cccc(F)c2)CCN(CC[C@@]2(c3ccc(Cl)c(Cl)c3)CN(c3ccccc3)C(=O)CO2)CC1", "outcome": "inactive"},
      {"smiles": "CCCCCCC(=O)O", "outcome": "inactive"},
      {"smiles": "CN(C)C=O", "outcome": "inactive"},
      {"smiles": "CCCCCCCCC(=O)O", "outcome": "inactive"},
      {"smiles": "OCCC(F)(F)C(F)(F)C(F)(F)C(F)(F)C(F)(F)C(F)(F)C(F)(F)C(F)(F)F", "outcome": "inactive"},
      {"smiles": "COCC(C)OCC(C)O", "note": "(stereo not given)", "outcome": "inactive"},
      {"smiles": "c1ccc2c(c1)Cc1ccccc1-2", "outcome": "inactive"},
      {"smiles": "c1ccc2c(c1)ccc1ccccc12", "outcome": "inactive"},
      {"smiles": "C=C(C)C(=O)OCCC(F)(F)C(F)(F)C(F)(F)C(F)(F)C(F)(F)C(F)(F)F", "outcome": "inactive"},
      {"smiles": "O=c1c(-c2ccc(O)cc2)coc2cc(O)ccc12", "outcome": "inactive"},
      {"smiles": "Cc1cc(C)c(O)c(C)c1", "outcome": "inactive"},
      {"smiles": "CC(C)(C)c1cc(C(C)(C)C)c(O)c(C(C)(C)C)c1", "outcome": "inactive"},
      {"smiles": "CC1=C(/C=C/C(C)=C/C=C/C(C)=C/C(=O)O)C(C)(C)CCC1", "outcome": "inactive"},
      {"smiles": "OC1CCC(C2CCCCC2)CC1", "note": "(stereo not given)", "outcome": "inactive", "AC50": "56.9 µM (active)"},
      {"smiles": "Cc1cc(CCN2CCN(c3nsc4ccccc34)CC2)cc2c1NC(=O)CC2(C)C", "outcome": "inactive"},
      {"smiles": "ClC1=C(Cl)C(Cl)(Cl)C(Cl)=C1Cl", "outcome": "inactive"}
    ]}
  ]
}
